From PubChem BioAssay
Most compounds without a hit are left out; they make up all but 14% or so of the library.
LASV entry inh: qHTS for Inhibitors of binding or entry into cells for Lassa Virus. Potency, µM (series often up to 37.9 µM), usual class: inhibitors. Lassa virus pseudotype entry inhibition, cell reporter. AID 540256, 2011. 300,000 tested, 1.2% active; calls by dose curve; tested in HEK293 cells; note: nearly all actives have a fitted effect of over 50% in size
Pf growth 48h: Primary qHTS for delayed death inhibitors of the malarial parasite plastid, 48 hour incubation | 310,000 tested, 5.9% active | P. falciparum luciferase growth in erythrocytes, 48 h | Potency, µM (top dose mostly 28.7 µM), usual class: inhibitors
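Compounds are pin-transferred into medium, infected erythrocytes (2% hematocrit, 0.1% parasitemia final) are added, and plates sit one parasite generation at 37 C in 5% CO2. Detection reagent is then added and luminescence measured.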
HCMV antiviral: qHTS Assay for inhibitors of the human cytomegalovirus (HCMV). HFF cells, HCMV-luciferase reporter, 72 h; stronger effect = lower value. 410,000 tested, 4.5% active. activity change, negative = inhibition, % at 57.5 µM. AID 1259415, 2018; in the data active = activity change below about -60%; inconclusive = no clear call, values can overlap the other calls; inactive = above about -39%
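After 16 h attachment at 37C, HFF cells received test compound and HCMV-luciferase (1 PFU/cell); reporter luminescence read 72 h later, data normalized against buffer-only and known inhibitor Salinomycin.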
Pf growth 96h: Primary qHTS for delayed death inhibitors of the malarial parasite plastid, 96 hour incubation | AID 504834, 2011 | 320,000 tested, 6.9% active | P. falciparum luciferase reporter growth, 96 h | Potency, µM (top dose mostly 28.7 µM), hits mostly inhibitors
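Two parasite generations (96 h, 37 C, 5% CO2) of compound exposure in infected erythrocytes (0.05% parasitemia, 2% hematocrit). Luciferase-reporter P. falciparum; decreased luminescence indicates inhibited growth, aimed at apicoplast-acting delayed death.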
Marburg entry inh: qHTS for inhibitors of binding or entry into cells for Marburg Virus; AID 540276, 2011; Marburg virus pseudotyped entry inhibition, cell reporter; 300,000 tested, 1.8% active; Potency, µM (highest dose often 37.8 µM), most hits filed as inhibitors; calls by dose curve; tested in HEK293 cells
HCV inh: qHTS Assay for Inhibitors of Hepatitis C Virus (HCV); 340,000 tested, 3.4% active; Huh7.5.1 HCVcc-Cre infection, luciferase reporter, 44 h; Potency, µM (doses to about 41.8 µM), usual class: inhibitors
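A cell-based infection assay in which seeded cells (1,000 per well) receive test compound after 4 h, are inoculated with HCVcc-Cre at approximately 0.5 moi, and are incubated 44 h before luminescence detection.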
Each line names hits and unclear results; the compound was inactive in the other large screens. Unless noted, calls come from the whole dose curve; as a rule, active = well fitted inhibition curve with a large enough effect; inconclusive = small, poorly fitted or top-dose-only effect, or another doubt; inactive = no such curve, though single readings can be large or run the other way.

Cc1cc(C)c([C@@H]2C[C@H]3CN(C4CCCC4)C(=O)[C@]34CCCN24)c(-n2cccn2)c1	Pf growth 48h inconclusive, Pf growth 96h inconclusive, Marburg entry inh inconclusive
Cc1c(C)n(C)c2ccc(C(=O)NCCCN(C)C3CCCCC3)cc12	Pf growth 96h inconclusive (no result: LASV entry inh, Marburg entry inh)
CCOC(=O)N1CCN(CC(O)COc2ccccc2C(C)C)CC1 (stereo unspecified)	Pf growth 48h inconclusive, Pf growth 96h inconclusive
O=C(c1ccco1)N1N=C(c2ccco2)CC1c1ccc(Cl)cc1Cl (stereo unspecified)	Pf growth 48h 8.28µM, Pf growth 96h 4.15µM (no result: LASV entry inh, Marburg entry inh)
O=C(O)c1ccc2c(=O)[nH]c(CN3CCOCC3)nc2c1	none (no result: Pf growth 96h)
COc1ccc(CCC(=O)NC2CC(=O)N(c3ccc(OC)cc3)C2)cc1 (stereo unspecified)	none (no result: Pf growth 48h, Pf growth 96h, Marburg entry inh, HCV inh)
CCOC(=O)c1nnn(-c2nonc2N)c1-c1ccc(OC)cc1	Pf growth 48h 2.1µM, Pf growth 96h inconclusive
CCc1sc(C(=O)NCc2ccco2)cc1Br	Pf growth 96h 10.4µM (no result: LASV entry inh, Marburg entry inh)
Cc1ccc(-c2nn(-c3ccccc3)cc2C2SCC(=O)N2Cc2ccccc2)o1 (stereo unspecified)	Pf growth 48h 10µM, HCV inh inconclusive (no result: LASV entry inh)
CC(=O)Oc1ccccc1C(=O)Nc1ccccc1	none (no result: LASV entry inh, Pf growth 48h, Pf growth 96h, Marburg entry inh, HCV inh)
CCOc1ccc(S(=O)(=O)N2CCOCC2)cc1NC(=O)C1CSC2(C)CCC(=O)N12 (stereo unspecified)	HCMV antiviral inconclusive, Marburg entry inh inconclusive
COc1cccc(NC(=O)C2=COC3=NC(=O)N(Cc4ccccc4)CCN23)c1	none (no result: LASV entry inh, Pf growth 48h, Pf growth 96h, Marburg entry inh, HCV inh)
CC(Cc1cccs1)NC(=S)Nc1ccc(Cl)cc1 (stereo unspecified)	HCMV antiviral -92, Pf growth 96h inconclusive, Marburg entry inh inconclusive, HCV inh inconclusive
COc1cc2c(cc1OC)C(COc1ccc3c(C)cc(=O)oc3c1)N(C(=O)c1ccccc1C)CC2 (stereo unspecified)	Marburg entry inh inconclusive (no result: Pf growth 48h, Pf growth 96h, HCV inh)
CC1CCCCN1CCCNC(=O)c1sc2ncccc2c1-n1cccc1 (stereo unspecified)	none (no result: Pf growth 48h, Pf growth 96h, Marburg entry inh, HCV inh)
Cc1[nH]n(-c2ccccc2)c(=O)c1/C=N/NC(=O)c1ccccc1F	HCMV antiviral -94, Pf growth 96h 2.3µM, HCV inh inconclusive (no result: LASV entry inh, Pf growth 48h, Marburg entry inh)
O=C(NCCCN1CCOCC1)C(=O)NCC1OCCN1S(=O)(=O)c1ccc(F)cc1 (stereo unspecified)	Pf growth 96h inconclusive
O=C(NCc1ccccc1)C1CCC(CNc2c(N3CCCCC3)c(=O)c2=O)CC1 (stereo unspecified)	Pf growth 96h 11.7µM
O=c1cc(-c2ccccc2)[nH]n1-c1nc2ccccc2s1	Pf growth 96h 5.22µM, Marburg entry inh inconclusive
CN(/N=C/c1cc(Cl)cc(Cl)c1O)C(=S)NC(C)(C)C	Pf growth 48h inconclusive, Pf growth 96h inconclusive, HCV inh inconclusive (no result: LASV entry inh, Marburg entry inh)
Cc1ccc(Nc2nc(OC(C(F)(F)F)C(F)(F)F)nc(N3CCOCC3)n2)cc1	Pf growth 48h inconclusive, Pf growth 96h inconclusive, Marburg entry inh 1µM
Cc1cc(C)[n+](CCCC[n+]2c(C)cc(C)cc2C)c(C)c1	none (no result: LASV entry inh, Marburg entry inh)
CCC(C)n1cnc2c(c1=O)c1nc3ccccc3nc1n2Cc1ccc(OC)cc1 (stereo unspecified)	Pf growth 48h inconclusive, HCMV antiviral -75, Pf growth 96h inconclusive, HCV inh inconclusive
OCCn1c(CSc2nnc(-c3ccco3)n2-c2ccccc2)nc2ccc(Cl)cc21	Pf growth 48h 12µM (no result: Pf growth 96h)
O=C(c1cc(C2CC2)on1)N1CCN(C(c2ccccc2)c2ccccc2)CC1	none (no result: LASV entry inh)
CCc1ccc2nc(N(CCCN(C)C)C(=O)c3ccc(S(=O)(=O)N4CCc5ccccc5C4)cc3)sc2c1	HCMV antiviral -61.6, Pf growth 96h inconclusive, Marburg entry inh inconclusive, HCV inh inconclusive
COc1cccc(CNC(=O)c2cc(=O)[nH]c3ccc(S(=O)(=O)N4CCCC4)cc23)c1	HCMV antiviral inconclusive (no result: Pf growth 48h, Pf growth 96h, HCV inh)
Cc1cc(C(C)(C)C)oc1C(=O)N1CCN(C(=O)c2oc(C(C)(C)C)cc2C)CC1	Pf growth 48h inconclusive, HCMV antiviral -66.5 (no result: LASV entry inh, Pf growth 96h)
Cn1nc([N+](=O)[O-])nc1S(C)(=O)=O	LASV entry inh inconclusive, HCMV antiviral inconclusive, Pf growth 96h 4.7µM, Marburg entry inh inconclusive, HCV inh 10µM
CCCNC(=O)N1CCN(C(c2ccccc2)c2ccccc2)CC1	Pf growth 48h inconclusive (no result: LASV entry inh, Marburg entry inh)
O=C(NCC(c1ccco1)S(=O)(=O)c1cccs1)c1c(F)cccc1F (stereo unspecified)	none (no result: Pf growth 48h, Pf growth 96h, Marburg entry inh, HCV inh)
Cc1ccc(NC(=S)N(CCN(C)C)C(C)c2ccco2)cc1C (stereo unspecified)	LASV entry inh inconclusive, HCMV antiviral inconclusive, Pf growth 96h inconclusive
COc1ccc(NS(=O)(=O)c2cc(NC(=O)c3cc(=O)c4ccccc4o3)ccc2OC)cc1	Pf growth 48h 8.28µM, Pf growth 96h inconclusive
O=C(CSc1nnnn1-c1ccccc1)NCCCN1CCCC1=O	LASV entry inh inconclusive (no result: Pf growth 48h, Pf growth 96h)
Cn1c(=O)c2c(nc(SCC(=O)c3ccccc3F)n2C)n(C)c1=O	Pf growth 96h 1.85µM (no result: LASV entry inh, HCMV antiviral, Marburg entry inh, HCV inh)
OC(CCN1CCCC1)(c1ccccc1)C1CCCCC1 (stereo unspecified)	LASV entry inh inconclusive, HCMV antiviral -60, Marburg entry inh inconclusive
Cc1ccc(C)c(CN2C(=O)c3ccccc3S(=O)c3ccc(C(=O)NCc4ccccc4Cl)cc32)c1 (stereo unspecified)	Marburg entry inh inconclusive (no result: Pf growth 48h, Pf growth 96h, HCV inh)
CCc1ccc(-c2cc(C)no2)cc1S(=O)(=O)N1CCN(c2ccc(F)cc2)CC1	Pf growth 48h 13.1µM, HCMV antiviral inconclusive, Pf growth 96h inconclusive, HCV inh 5.01µM (no result: LASV entry inh, Marburg entry inh)
CN(C)S(=O)(=O)c1cccc(C(=O)NC2CCCc3ccccc32)c1 (stereo unspecified)	none (no result: Pf growth 48h)
COc1cccc(CN(C)C[C@H]2OCc3cnnn3CCCC(=O)N([C@@H](C)CO)C[C@@H]2C)c1	none (no result: LASV entry inh, Pf growth 48h, Pf growth 96h, Marburg entry inh, HCV inh)
Cc1cc(C(=O)N2CCN(C(c3ccccc3)c3ccccc3)CC2)on1	none (no result: LASV entry inh, Pf growth 48h, Marburg entry inh)
O=C(Nc1ccc(N2CCOCC2)cc1)c1ccc(Cl)c(S(=O)(=O)N2CCCC2)c1	Pf growth 48h inconclusive, HCMV antiviral inconclusive, Pf growth 96h inconclusive, HCV inh 6.3µM (no result: LASV entry inh, Marburg entry inh)
CC12CCC(=O)N1C(C(=O)Nc1cc(C(F)(F)F)ccc1N1CCCCC1)CS2 (stereo unspecified)	Pf growth 48h 9.3µM, Pf growth 96h inconclusive, Marburg entry inh inconclusive, HCV inh 3.5µM
COc1ccccc1C1CC(c2ccccc2)=NN1S(=O)(=O)c1ccccc1 (stereo unspecified)	Pf growth 48h inconclusive, Pf growth 96h inconclusive (no result: LASV entry inh, Marburg entry inh)
COc1cc(/C=N/N=C(N)N)ccc1OCc1ccc(Cl)cc1	LASV entry inh inconclusive, Pf growth 48h inconclusive, HCMV antiviral -101.7, Marburg entry inh 18.3µM, HCV inh 12.6µM
